Drawing on PubChem BioAssay (NCI), this text covers growth for 14 compounds.

Test systems include DU-145 prostate; K-562 leukemia; MALME-3M melanoma; MDA-MB-231 breast; RXF 393 renal; SF-268 CNS; SF-295 CNS; SF-539 CNS; UACC-257 melanoma; M14 melanoma.
Assay in all cases: NCI-60 one-dose screen, 48 h (100 = growth as untreated, 0 = no growth, -100 = all killed)
What all share (conditions): 10 µM

About 83,000 compounds went through this panel and 20% of them were active in at least one assay; those are over-represented in the sample as a whole.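 The test compound was applied at a single concentration to cells in 96-well plates for 48 hours, and percent growth was recorded.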 A number with no mark means an inactive call. The source made the active and inactive calls. The calls were made as follows: active = growth percent below 10; inactive = the rest.

Turning to `Nc1nccc(OCCO)n1`, the growth was 104% in the assay on DU-145 prostate; 99.3% in the assay on K-562 leukemia; 108% in the assay with MALME-3M melanoma; 108% in the assay with MDA-MB-231 breast; 117% in the assay with RXF 393 renal; 101% with SF-268 CNS. The growth was 97.5% in the assay on SF-295 CNS, 101% in the assay with SF-539 CNS, 97.6% in the assay on UACC-257 melanoma and 102% with M14 melanoma.

With `CCN(CCCNc1cc2c(c(N)c1S(=O)(=O)O)C(=O)c1ccccc1C2=O)c1ccccc1`, the growth was 124% with DU-145 prostate; 101% in the assay with K-562 leukemia; 97% in the assay on MALME-3M melanoma; 88.9% in the assay with MDA-MB-231 breast; 108% in the assay on RXF 393 renal; 109% with SF-268 CNS. Also, the growth was 111% in the assay with SF-295 CNS, 98.4% in the assay on SF-539 CNS, 102% with UACC-257 melanoma and 98.3% with M14 melanoma.

As to `CCc1ccc(-c2ccc(-n3nc(C)c4c(N)nc(Cc5ccccc5)nc43)cc2)cc1`, the growth with DU-145 prostate is 77%; in the assay on K-562 leukemia, 7.44% (active); in the assay on MALME-3M melanoma, 106%; in the assay on MDA-MB-231 breast, 38.2%; in the assay on RXF 393 renal it was 75.7%; in the assay on SF-268 CNS it was 66.1%. In addition, the growth is 70.8% with SF-295 CNS, 80.9% in the assay on SF-539 CNS, 71.9% in the assay on UACC-257 melanoma and 30.3% in the assay with M14 melanoma.

Take `COc1ccc2c(c1)C(=O)/C(=C/c1ccc([N+](=O)[O-])o1)O2`: the growth in the assay on DU-145 prostate is -85% (active); in the assay with K-562 leukemia, -34.8% (active); in the assay with MALME-3M melanoma, -77.8% (active); in the assay with MDA-MB-231 breast, -76.9% (active); with RXF 393 renal it was -78.3% (active); in the assay on SF-268 CNS it was -72.7% (active). The growth was 3.29% (active) in the assay with SF-295 CNS, -49.8% (active) in the assay with SF-539 CNS, -85.6% (active) in the assay with UACC-257 melanoma and -64.2% (active) in the assay on M14 melanoma.

Regarding `CCCCCCCCCCOC(c1ccccc1)c1ccccc1`, the growth in the assay with DU-145 prostate is 105%; in the assay on K-562 leukemia it was 85.6%; with MALME-3M melanoma, 95.7%; in the assay on MDA-MB-231 breast it was 88.4%; in the assay on RXF 393 renal it was 94.2%; with SF-268 CNS it was 94.2%. Moreover, the growth in the assay with SF-295 CNS is 89.6%; in the assay with SF-539 CNS it was 102%; with UACC-257 melanoma, 102%; with M14 melanoma it was 90.9%.

For the compound `CCOC(=O)c1cocc1C(=O)O`, the growth with DU-145 prostate was 113%; with K-562 leukemia, 92.6%; in the assay with MALME-3M melanoma it was 106%; with MDA-MB-231 breast, 118%; in the assay on RXF 393 renal, 114%; with SF-268 CNS, 108%. The growth was 101% in the assay with SF-295 CNS, 107% with SF-539 CNS, 103% in the assay on UACC-257 melanoma and 103% in the assay on M14 melanoma.

Turning to `COc1ccc(/C(C#N)=C/c2cccc(OC)c2OC)cc1`, the growth was 106% in the assay on DU-145 prostate; 33.3% with K-562 leukemia; 73.2% in the assay with MALME-3M melanoma; 83.3% with MDA-MB-231 breast; 85.7% in the assay on RXF 393 renal; 92.5% with SF-268 CNS. Further, the growth is 75.3% in the assay with SF-295 CNS, 94.6% in the assay with SF-539 CNS, 78% with UACC-257 melanoma and 86% in the assay with M14 melanoma.

Regarding `COc1cc2cc(Oc3ccc(NC(=O)c4ccc(Cl)c(C(F)(F)F)c4)cc3)c(C)nc2cc1OC`, the growth was 43% in the assay on DU-145 prostate; 14.8% in the assay on K-562 leukemia; 37.2% in the assay on MALME-3M melanoma; 48.3% with MDA-MB-231 breast; 50.8% with RXF 393 renal; 56.1% in the assay with SF-268 CNS. In addition, the growth was 7.81% (active) in the assay with SF-295 CNS, 57.3% in the assay on SF-539 CNS, 36.8% with UACC-257 melanoma and 18.4% with M14 melanoma.

Turning to `COc1ccc(-c2nnc(SCC(=O)Nc3ccc(C(=O)/C=C/c4ccccc4)cc3)n2-c2ccccc2)cc1OC`, the growth with DU-145 prostate is 50.4%; with K-562 leukemia it was 37.2%; in the assay on MALME-3M melanoma it was 36.4%; in the assay with MDA-MB-231 breast, 73.4%; in the assay with RXF 393 renal, 72.4%; in the assay with SF-268 CNS it was 84.8%. Moreover, the growth in the assay with SF-295 CNS was 106%; in the assay with SF-539 CNS, 0.289% (active); in the assay on UACC-257 melanoma it was 72.4%; in the assay on M14 melanoma, 57.7%.

Regarding `N#CC1=C(N)Oc2cc(N)ccc2C1c1cccnc1` (stereo not given), the growth was 104% in the assay with DU-145 prostate; 83.3% in the assay on K-562 leukemia; 98.6% with MALME-3M melanoma; 101% with MDA-MB-231 breast; 108% with RXF 393 renal; 93.4% in the assay with SF-268 CNS. The growth in the assay with SF-295 CNS is 99.7%; with SF-539 CNS, 96.1%; with UACC-257 melanoma, 109%; in the assay on M14 melanoma, 87.3%.

Turning to `Nc1ncnc2c1ncn2C1(CO)OCC(O)C(O)C1O` (stereo not given), the growth is 104% in the assay on DU-145 prostate; 110% in the assay with K-562 leukemia; 98.6% with MALME-3M melanoma; 109% in the assay on MDA-MB-231 breast; 110% in the assay with RXF 393 renal; 95.3% in the assay with SF-268 CNS. The growth with SF-295 CNS was 101%; with SF-539 CNS, 96.5%; with UACC-257 melanoma, 101%; in the assay with M14 melanoma, 97%.

For the compound `COc1ccc(N=Nc2cc(OC)c(OC)c(OC)c2)cc1`, the growth with DU-145 prostate is 97.3%; in the assay on K-562 leukemia it was 69.4%; with MALME-3M melanoma it was 77.9%; in the assay with MDA-MB-231 breast, 89.4%; in the assay on RXF 393 renal, 86%; with SF-268 CNS, 91.3%. Further, the growth was 83.6% in the assay on SF-295 CNS, 82.6% in the assay on SF-539 CNS, 84.9% with UACC-257 melanoma and 74.3% in the assay with M14 melanoma.

For `COc1ccc2cc(-c3nc4ccccc4s3)c(Cl)nc2c1OC`, the growth is 113% in the assay on DU-145 prostate; 92.3% in the assay on K-562 leukemia; 109% in the assay on MALME-3M melanoma; 87.3% in the assay with MDA-MB-231 breast; 104% in the assay with RXF 393 renal; 93.3% in the assay on SF-268 CNS. The growth with SF-295 CNS was 108%; with SF-539 CNS it was 99%; in the assay on UACC-257 melanoma, 109%; in the assay on M14 melanoma it was 102%.

For `CC(C)c1cc(N=O)cc(C(C)C)c1O`, the growth in the assay with DU-145 prostate is 119%; in the assay on K-562 leukemia, 106%; in the assay with MALME-3M melanoma it was 110%; in the assay with MDA-MB-231 breast it was 99.3%; in the assay with RXF 393 renal it was 110%; in the assay with SF-268 CNS it was 104%. The growth is 102% with SF-295 CNS, 109% in the assay with SF-539 CNS, 94.8% in the assay on UACC-257 melanoma and 123% in the assay on M14 melanoma.
